Data: the supplement of paper PMC11732987, “Enantioselective OTUD7B fragment discovery through chemoproteomics screening and high-throughput optimisation” (Communications Chemistry, 2025)

Legend:
Assay in all cases: log2 ratio of Biotin-Ahx-Ub-VS probe labelling (fragment/DMSO); higher = less target engagement (more negative = stronger competition), active = hit call of the paper (q ≤ 0.05, log2 ratio ≤ -1)
Details in all cases: compound concentration: 200 uM; treatment time: 3 h
USP16 = USP16 (UniProt Q9Y5T5)
Sequence of USP16 (Q9Y5T5 whole entry, looked up, the tested form may be a part): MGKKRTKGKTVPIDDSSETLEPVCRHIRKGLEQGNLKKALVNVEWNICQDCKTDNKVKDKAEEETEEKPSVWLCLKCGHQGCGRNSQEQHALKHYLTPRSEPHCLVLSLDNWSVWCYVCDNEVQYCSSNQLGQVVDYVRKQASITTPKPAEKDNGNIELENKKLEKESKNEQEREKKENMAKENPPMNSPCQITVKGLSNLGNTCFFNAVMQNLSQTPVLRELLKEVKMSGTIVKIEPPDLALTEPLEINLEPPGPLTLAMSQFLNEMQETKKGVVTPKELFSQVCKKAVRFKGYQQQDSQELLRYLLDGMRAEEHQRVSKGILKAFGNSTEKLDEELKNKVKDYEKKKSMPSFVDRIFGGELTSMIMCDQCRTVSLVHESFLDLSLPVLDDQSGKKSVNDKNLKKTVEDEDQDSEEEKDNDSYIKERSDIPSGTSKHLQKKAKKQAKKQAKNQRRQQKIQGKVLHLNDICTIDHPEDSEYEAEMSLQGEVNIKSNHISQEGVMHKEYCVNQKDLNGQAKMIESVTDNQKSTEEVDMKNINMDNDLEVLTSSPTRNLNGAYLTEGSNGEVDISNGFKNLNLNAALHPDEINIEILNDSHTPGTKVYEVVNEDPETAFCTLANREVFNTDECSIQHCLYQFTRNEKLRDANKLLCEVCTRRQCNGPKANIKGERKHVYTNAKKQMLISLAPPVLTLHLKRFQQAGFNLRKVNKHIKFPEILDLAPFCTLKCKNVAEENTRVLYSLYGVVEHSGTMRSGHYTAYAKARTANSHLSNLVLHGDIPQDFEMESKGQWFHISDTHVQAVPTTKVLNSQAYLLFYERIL
How it was run: (§1)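 Labelled DUBs were enriched with NeutrAvidin, digested with LysC and trypsin, and run by diaPASEF LC-MS/MS. The labelling used Biotin-Ahx-Ub-VS at 0.5 µM final for 1 h on HEK293T lysate (495 µg per sample) previously treated in triplicate with fragment at 200 µM or vehicle for 3 h. Values are average log2 fragment/vehicle ratios by unpaired t-test on global-median-normalised Spectronaut quantities of proteins with ≥2 unique peptides.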

USP19 = target: T1, USP19 (UniProt O94966)
T1 sequence (whole entry): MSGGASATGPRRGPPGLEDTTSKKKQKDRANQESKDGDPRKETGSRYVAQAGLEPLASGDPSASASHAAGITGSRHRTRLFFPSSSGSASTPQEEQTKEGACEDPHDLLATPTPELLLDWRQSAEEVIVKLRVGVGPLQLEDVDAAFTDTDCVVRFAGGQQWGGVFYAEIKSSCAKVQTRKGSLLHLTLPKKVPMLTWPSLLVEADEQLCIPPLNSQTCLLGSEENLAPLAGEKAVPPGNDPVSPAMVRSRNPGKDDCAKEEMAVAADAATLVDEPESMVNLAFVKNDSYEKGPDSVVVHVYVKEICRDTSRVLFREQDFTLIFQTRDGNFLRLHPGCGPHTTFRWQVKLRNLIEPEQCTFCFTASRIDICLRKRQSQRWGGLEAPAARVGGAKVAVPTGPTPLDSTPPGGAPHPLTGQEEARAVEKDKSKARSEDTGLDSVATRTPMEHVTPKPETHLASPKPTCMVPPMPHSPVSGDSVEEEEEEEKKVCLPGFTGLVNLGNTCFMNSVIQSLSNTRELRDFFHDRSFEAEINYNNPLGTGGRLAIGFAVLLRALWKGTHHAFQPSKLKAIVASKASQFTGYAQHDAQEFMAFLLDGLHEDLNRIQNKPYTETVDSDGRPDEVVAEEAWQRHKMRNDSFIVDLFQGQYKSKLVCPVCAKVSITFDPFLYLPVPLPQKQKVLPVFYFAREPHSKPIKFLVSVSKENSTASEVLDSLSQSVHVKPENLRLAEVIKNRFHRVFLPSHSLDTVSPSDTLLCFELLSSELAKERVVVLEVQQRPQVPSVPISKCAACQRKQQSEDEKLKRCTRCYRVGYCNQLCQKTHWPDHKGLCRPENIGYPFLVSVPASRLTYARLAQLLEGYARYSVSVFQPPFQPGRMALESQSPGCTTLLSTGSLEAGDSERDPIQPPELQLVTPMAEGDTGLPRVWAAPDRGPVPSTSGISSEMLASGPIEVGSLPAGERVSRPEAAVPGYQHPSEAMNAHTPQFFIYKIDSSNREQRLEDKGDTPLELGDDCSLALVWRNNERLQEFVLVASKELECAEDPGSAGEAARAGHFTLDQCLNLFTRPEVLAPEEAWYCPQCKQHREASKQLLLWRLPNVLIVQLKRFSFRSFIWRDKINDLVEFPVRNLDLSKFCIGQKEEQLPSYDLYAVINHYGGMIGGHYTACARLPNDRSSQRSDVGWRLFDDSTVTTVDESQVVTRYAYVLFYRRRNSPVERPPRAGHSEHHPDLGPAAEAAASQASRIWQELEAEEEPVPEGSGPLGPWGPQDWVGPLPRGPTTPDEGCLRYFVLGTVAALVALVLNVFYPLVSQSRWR
How it was run: as §1

USP24 = USP24 (UniProt Q9UPU5)
Sequence of USP24 (Q9UPU5 whole entry): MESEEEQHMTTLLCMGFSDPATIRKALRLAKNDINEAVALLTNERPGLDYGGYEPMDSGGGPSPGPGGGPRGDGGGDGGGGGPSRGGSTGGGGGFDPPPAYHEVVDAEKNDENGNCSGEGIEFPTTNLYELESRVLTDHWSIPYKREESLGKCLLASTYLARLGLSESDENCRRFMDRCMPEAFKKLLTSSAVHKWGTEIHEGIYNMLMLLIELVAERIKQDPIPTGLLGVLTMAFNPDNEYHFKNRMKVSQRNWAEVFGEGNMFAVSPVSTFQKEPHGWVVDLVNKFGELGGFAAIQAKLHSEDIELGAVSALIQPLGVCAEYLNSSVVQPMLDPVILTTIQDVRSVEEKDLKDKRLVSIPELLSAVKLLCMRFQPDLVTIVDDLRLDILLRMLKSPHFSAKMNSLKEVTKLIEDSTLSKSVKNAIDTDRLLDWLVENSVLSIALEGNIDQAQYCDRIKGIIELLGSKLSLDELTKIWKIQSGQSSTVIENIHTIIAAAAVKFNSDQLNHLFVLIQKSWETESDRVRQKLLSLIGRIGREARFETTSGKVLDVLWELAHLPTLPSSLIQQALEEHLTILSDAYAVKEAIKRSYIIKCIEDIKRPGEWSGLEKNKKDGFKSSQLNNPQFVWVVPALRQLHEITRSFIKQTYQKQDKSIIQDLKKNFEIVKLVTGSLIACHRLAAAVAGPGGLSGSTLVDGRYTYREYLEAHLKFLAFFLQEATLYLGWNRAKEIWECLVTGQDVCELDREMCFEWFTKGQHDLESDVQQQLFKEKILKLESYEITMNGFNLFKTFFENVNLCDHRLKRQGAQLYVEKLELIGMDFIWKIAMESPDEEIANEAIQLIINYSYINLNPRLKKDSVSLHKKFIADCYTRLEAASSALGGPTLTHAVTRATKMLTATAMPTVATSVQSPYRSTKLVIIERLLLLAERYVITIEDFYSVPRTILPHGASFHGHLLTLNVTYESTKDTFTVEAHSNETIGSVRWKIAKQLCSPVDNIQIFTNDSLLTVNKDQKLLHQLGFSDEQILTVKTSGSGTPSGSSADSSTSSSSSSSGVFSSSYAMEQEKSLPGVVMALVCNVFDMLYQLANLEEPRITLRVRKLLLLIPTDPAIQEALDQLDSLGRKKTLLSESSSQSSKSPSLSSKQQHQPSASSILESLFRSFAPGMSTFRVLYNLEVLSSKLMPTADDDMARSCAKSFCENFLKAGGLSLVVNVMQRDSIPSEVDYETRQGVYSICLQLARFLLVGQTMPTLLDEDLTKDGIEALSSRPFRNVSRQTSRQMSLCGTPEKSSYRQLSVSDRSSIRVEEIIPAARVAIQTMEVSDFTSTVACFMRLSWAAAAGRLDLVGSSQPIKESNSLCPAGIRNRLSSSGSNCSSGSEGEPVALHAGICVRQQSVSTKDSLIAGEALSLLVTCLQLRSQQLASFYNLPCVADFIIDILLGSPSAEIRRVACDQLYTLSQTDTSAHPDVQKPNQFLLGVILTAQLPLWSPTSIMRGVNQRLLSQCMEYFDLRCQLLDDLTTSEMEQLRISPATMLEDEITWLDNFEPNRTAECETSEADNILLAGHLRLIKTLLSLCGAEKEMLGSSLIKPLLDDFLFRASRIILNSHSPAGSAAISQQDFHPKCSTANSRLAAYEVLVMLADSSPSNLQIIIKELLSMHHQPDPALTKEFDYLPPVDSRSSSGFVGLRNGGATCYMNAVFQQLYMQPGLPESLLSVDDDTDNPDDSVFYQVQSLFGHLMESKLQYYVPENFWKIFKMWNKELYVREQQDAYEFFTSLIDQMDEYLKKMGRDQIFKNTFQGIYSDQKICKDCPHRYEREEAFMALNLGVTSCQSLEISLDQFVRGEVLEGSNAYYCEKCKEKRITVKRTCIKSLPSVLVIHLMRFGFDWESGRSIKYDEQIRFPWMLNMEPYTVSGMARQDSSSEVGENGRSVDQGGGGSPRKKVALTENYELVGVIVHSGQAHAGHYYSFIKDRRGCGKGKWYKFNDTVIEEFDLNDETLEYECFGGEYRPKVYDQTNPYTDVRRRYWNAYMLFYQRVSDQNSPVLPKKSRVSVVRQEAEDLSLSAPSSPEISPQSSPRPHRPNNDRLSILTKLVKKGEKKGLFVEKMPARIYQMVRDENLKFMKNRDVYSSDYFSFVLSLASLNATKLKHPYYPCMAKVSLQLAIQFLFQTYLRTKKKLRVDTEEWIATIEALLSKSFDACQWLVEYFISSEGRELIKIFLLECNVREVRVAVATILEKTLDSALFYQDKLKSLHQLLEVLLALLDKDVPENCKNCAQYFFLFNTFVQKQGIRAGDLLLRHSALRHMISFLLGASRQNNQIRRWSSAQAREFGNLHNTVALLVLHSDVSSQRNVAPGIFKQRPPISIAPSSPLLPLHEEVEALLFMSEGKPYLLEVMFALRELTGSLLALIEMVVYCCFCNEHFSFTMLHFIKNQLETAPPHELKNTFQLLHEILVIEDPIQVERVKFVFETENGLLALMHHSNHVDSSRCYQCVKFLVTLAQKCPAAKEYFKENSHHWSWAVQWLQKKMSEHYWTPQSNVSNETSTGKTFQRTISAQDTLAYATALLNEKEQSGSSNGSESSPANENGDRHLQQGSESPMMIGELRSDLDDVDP
How it was run: as §1

USP25 = target: T2, USP25 (UniProt Q9UHP3)
T2 sequence (whole entry): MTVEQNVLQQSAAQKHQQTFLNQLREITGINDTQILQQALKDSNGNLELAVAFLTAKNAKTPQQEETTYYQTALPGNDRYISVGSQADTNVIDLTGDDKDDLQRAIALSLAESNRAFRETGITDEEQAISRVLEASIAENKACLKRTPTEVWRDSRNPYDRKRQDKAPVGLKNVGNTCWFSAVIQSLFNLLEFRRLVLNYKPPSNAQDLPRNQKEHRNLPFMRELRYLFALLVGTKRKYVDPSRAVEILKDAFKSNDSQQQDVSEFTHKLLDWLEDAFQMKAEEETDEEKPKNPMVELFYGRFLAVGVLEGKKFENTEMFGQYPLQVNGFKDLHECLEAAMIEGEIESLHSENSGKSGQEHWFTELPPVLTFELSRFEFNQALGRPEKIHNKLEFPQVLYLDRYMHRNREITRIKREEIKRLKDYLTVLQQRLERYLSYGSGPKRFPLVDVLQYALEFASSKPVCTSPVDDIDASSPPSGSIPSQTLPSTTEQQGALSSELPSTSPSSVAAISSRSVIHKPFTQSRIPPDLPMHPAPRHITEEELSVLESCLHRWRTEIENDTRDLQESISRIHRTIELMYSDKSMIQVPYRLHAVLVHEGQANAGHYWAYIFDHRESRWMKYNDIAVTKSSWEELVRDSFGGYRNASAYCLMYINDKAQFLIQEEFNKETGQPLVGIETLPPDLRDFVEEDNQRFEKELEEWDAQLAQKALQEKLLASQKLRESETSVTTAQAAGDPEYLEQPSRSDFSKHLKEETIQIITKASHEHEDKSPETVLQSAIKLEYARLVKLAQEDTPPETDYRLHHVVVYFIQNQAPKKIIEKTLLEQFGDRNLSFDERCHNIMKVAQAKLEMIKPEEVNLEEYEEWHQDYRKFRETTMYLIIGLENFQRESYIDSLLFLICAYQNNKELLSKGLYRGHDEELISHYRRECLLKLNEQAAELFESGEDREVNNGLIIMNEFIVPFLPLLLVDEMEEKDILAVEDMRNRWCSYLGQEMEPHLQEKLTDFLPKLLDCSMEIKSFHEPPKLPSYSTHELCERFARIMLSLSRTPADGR
How it was run: as §1

USP28 = target: T3, USP28 (UniProt Q96RU2)
T3 sequence (whole entry): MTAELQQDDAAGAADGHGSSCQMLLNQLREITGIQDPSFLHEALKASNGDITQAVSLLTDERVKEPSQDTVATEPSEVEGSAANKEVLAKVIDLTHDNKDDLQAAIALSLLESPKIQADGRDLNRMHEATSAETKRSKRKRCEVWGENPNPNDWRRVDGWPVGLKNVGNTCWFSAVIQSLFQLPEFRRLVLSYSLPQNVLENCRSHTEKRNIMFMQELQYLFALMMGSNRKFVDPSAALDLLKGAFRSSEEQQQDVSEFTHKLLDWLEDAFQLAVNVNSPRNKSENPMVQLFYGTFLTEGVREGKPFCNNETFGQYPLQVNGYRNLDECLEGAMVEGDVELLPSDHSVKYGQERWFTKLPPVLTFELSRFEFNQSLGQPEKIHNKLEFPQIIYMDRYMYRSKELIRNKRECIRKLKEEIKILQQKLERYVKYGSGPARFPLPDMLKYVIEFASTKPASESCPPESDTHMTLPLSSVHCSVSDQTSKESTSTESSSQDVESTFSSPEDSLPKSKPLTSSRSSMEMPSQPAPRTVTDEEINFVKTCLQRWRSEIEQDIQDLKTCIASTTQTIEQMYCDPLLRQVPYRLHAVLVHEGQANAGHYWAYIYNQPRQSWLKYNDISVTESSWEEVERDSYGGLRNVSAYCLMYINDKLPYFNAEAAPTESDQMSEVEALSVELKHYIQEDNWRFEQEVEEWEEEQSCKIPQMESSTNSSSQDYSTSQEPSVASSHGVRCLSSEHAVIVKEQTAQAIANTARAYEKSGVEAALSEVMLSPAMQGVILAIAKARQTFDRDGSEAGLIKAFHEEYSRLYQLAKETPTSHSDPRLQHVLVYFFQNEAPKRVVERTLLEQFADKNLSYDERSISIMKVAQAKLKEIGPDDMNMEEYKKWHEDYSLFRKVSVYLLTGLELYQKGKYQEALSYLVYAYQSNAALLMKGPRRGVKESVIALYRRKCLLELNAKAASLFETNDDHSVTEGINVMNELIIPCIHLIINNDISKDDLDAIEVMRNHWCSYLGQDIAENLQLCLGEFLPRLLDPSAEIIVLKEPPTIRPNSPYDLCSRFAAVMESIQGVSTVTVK
How it was run: as §1

Measured: log2 ratio of Biotin-Ahx-Ub-VS probe labelling

Cc1cccc(C(CNC(=O)CCl)N2CCOCC2)c1.Cl (stereo not given)
inactive: USP16 -0.147 | USP19 0.101 | USP24 0.135 | USP25 -0.355 | USP28 -0.0645
